According to PubChem BioAssay AID651610 (Broad Institute, 2012):
Screen size: about 360,000 compounds; about 3,900 (1.1%) were called active.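 Rule for the calls: active = mean replicate inhibition score of at least 50 and every replicate individually at or above 50; inconclusive = only one of the two criteria met; inactive = mean below 50 and not all replicates reaching 50.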 For the sample, actives were picked, then their nearest neighbours and some compounds at random.

Assay: inhibitors of HIV-1 Env-driven cell-cell fusion, primary screen, HeLa-JRFL effector, CEM21 target cells, luciferase (AID 651610);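 note: 0% = plate neutral controls and 100% = maraviroc near 300 nM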
Conditions: stronger effect = higher value; at 16.7 µM unless noted

| SMILES | inhibition |
| --- | --- |
| COc1ccc(CCNC(=O)CSc2nc(-c3ccc(OC)c(OC)c3)ccc2C#N)cc1 | 4.49% [at 12.3 µM] (inactive) |
| C[C@H]1CN([C@@H](C)CO)C(=O)c2cc(NC(=O)Nc3ccc4c(c3)OCO4)ccc2O[C@H]1CN(C)S(=O)(=O)c1ccc(F)cc1 | 68.9% (active) |
| CCOC(=O)c1c(C)[nH]c2c1-c1ccccc1C(=O)C2=O | 58.9% [at 12.3 µM] (active) |
| C[C@@H]1CCCCO[C@@H](CN(C)Cc2ccncc2)[C@H](C)CN([C@H](C)CO)C(=O)c2cc(NC(=O)NC3CCCCC3)ccc2O1 | 10.4% (inactive) |
| C[C@@H]1CN([C@H](C)CO)C(=O)c2cc(N(C)C)ccc2O[C@@H]1CN(C)S(=O)(=O)c1cn(C)cn1 | 4.03% (inactive) |
| COc1ccc([C@@H]2[C@@H]3C(=O)N(C(C)(C)C)C(=O)[C@@H]3[C@]3(Cc4ccccc4)C(=O)N(c4cccc(Br)c4)C(=O)N23)cc1 | 33.2% [at 12.3 µM] (inactive) |
| O=C(O)c1cc([N+](=O)[O-])c(Nc2cccc3ccccc23)c([N+](=O)[O-])c1 | 1.53% [at 12.3 µM] (inactive) |
| CC(=O)c1ccc(-c2nnc(CCC(=O)N(C)Cc3cnc4ccccn34)o2)s1 | 0.752% [at 12.3 µM] (inactive) |
| Cc1ccc(S(=O)(=O)N(C)C[C@@H]2Oc3ncc(-c4cc5ccccc5o4)cc3C(=O)N([C@H](C)CO)C[C@@H]2C)cc1 | 73% (active) |
| Cc1ccccc1S(=O)(=O)N[C@H]1CC[C@H](CCn2cc(-c3ccc(F)cc3)nn2)O[C@H]1CO | 4.55% (inactive) |
| O=C(C[C@H]1C[C@@H]2c3cc(NS(=O)(=O)c4ccc(F)cc4)ccc3O[C@@H]2[C@@H](CO)O1)NCc1cccc(F)c1 | 10.7% (inactive) |
| C[C@@H]1CN([C@@H](C)CO)C(=O)c2cc(NC(=O)C3CCCCC3)ccc2O[C@@H](C)CCCCO[C@H]1CN(C)C(=O)CCC(F)(F)F | 7.33% (inactive) |
| O=C(NCC[C@@H]1CC[C@H](NC(=O)C2CC2)[C@H](CO)O1)c1cnccn1 | 1.75% (inactive) |
| Clc1ccc2c(c1)C1=C(C(c3ccncc3)O2)C(c2ccc(Br)cc2)n2ncnc2N1 (stereo not given) | 74.5% [at 12.3 µM] (active) |
| Cc1ccc(-c2csc(NC(=O)C3=COCCO3)n2)cc1C | 55.4% [at 12.3 µM] (active) |
| C[C@H]1CN([C@@H](C)CO)C(=O)Cc2cc(NC(=O)C3CC3)ccc2O[C@H]1CN(C)C(=O)Nc1ccc(C(F)(F)F)cc1 | 3.78% (inactive) |
| CCOC(=O)C1C(C)C(C(C)(C)C)N(S(=O)(=O)c2ccc(C)cc2)C1c1ccccc1 (stereo not given) | 77.2% [at 12.3 µM] (active) |
| C[C@@H]1CN([C@@H](C)CO)C(=O)c2cc(NC(=O)Cn3cnnn3)ccc2O[C@H]1CN(C)Cc1ccc(C(F)(F)F)cc1 | 12.3% (inactive) |
| CO[C@@H]1CC[C@@H]2CCOc3ccc(C#N)cc3C(=O)N(C)[C@H](C)C(=O)N(C)C[C@@H]1O2 | 14.7% (inactive) |
| COCC(=O)N1C[C@@H](C)[C@H](OC)CN(C)C(=O)c2ccc(NC(=O)c3ccc(OC)cc3)cc2OC[C@@H]1C | 58.2% (active) |
| CO[C@H]1CN(C)C(=O)c2ccc(NC(=O)C3CC3)cc2OC[C@@H](C)N(C(=O)c2ccccn2)C[C@@H]1C | 3.53% (inactive) |
| CCCNC(=O)C[C@@H]1CC[C@H]2[C@H](COc3ccc(NC(=O)CCC)cc3C(=O)N2C)O1 | -1.97% (inactive) |

| SMILES | inhibition |
| --- | --- |
| CN(C)c1ccc2c(c1)[C@@H]1C[C@@H](CC(=O)NCc3ccccn3)O[C@H](CO)[C@@H]1O2 | 6.38% (inactive) |
| O=C(N[C@H]1CC[C@@H](CCNC(=O)C2CCC2)O[C@@H]1CO)c1ccncc1 | 7.35% (inactive) |
| C[C@H](CO)N1C[C@H](C)[C@H](CN(C)Cc2ccncc2)Oc2ncc(C#Cc3cccc(F)c3)cc2C1=O | 7.42% (inactive) |
| Cc1ccc(C(=O)N/C(=C\c2cccs2)C(=O)NCCc2ccccn2)cc1C | -3.78% [at 12.3 µM] (inactive) |
| O=C(CSc1ncnc2scc(-c3ccccc3)c12)NCc1ccc2c(c1)OCO2 | 22.4% [at 12.3 µM] (inactive) |
| C[C@H](CO)N1C[C@H](C)[C@@H](CN(C)C(=O)Nc2cccc3ccccc23)OCCCC[C@H](C)Oc2ccc(N(C)C)cc2C1=O | 67.4% (active) |
| COc1ccc2c3c([nH]c2c1)[C@H](CO)N(C(=O)Nc1ccc(F)cc1)CC31CN(S(=O)(=O)c2cccc(F)c2)C1 | -38.9% (inactive) |
| CN(C)C(=O)c1cccc(-c2cnc3c(NC=O)cc(-c4ccc(C(=O)N5CCOCC5)cc4)cn23)c1 | -15.1% [at 12.3 µM] (inactive) |
| CNc1nc(Nc2ccc(C)c(Cl)c2)nc(N)c1[N+](=O)[O-] | 17.7% [at 12.3 µM] (inactive) |
| CC(=O)N[C@H]1CC[C@H](CCNC(=O)C2CC2)O[C@H]1CO | -15.4% (inactive) |
| C[C@@H]1CN([C@H](C)CO)C(=O)c2cccc(NS(=O)(=O)c3ccc(Cl)cc3)c2O[C@H]1CN(C)Cc1ccc(C(F)(F)F)cc1 | 9.64% (inactive) |
| O=C(NCC(F)(F)F)[C@H]1[C@H](CO)[C@H]2Cn3c(ccc(-c4ccncc4)c3=O)[C@H]2N1Cc1ccncc1 | -9.96% (inactive) |
| O=C(O)C(=Cc1ccc([N+](=O)[O-])cc1)CCc1ccccc1 | -1.24% [at 12.3 µM] (inactive) |
| Cc1cc(C)c(CN2CCN(C(=O)Cn3ccc(NC(=O)OCc4ccccc4)nc3=O)CC2)c(C)c1 | 72.2% [at 12.3 µM] (active) |
| NC(Cc1ccccc1)c1csc(Nc2cc(Oc3ccccc3)ncn2)n1 (stereo not given) | -44.1% [at 12.3 µM] (inactive) |
| CC1CCN(C(=O)c2cccc(S(=O)(=O)N3CCCc4ccccc43)c2)CC1 | 39.9% [at 12.3 µM] (inactive) |
| COC(=O)[C@]12C[C@H](CC(=O)NCCC(C)C)C(=O)N(CCc3ccc(OC)c(OC)c3)C1=C[C@H](C(C)(C)C)O[C@@H]2C | 14.5% [at 12.3 µM] (inactive) |
| CN(C)[C@@H]1C(=O)C(C(N)=O)=C(O)[C@@]2(O)C(=O)C3=C(O)c4c(O)ccc(Cl)c4[C@@H](O)[C@H]3C[C@@H]12 | 71.9% [at 12.3 µM] (active) |
| COCC#Cc1ccc2c(c1)O[C@H](CN(C)C(=O)C1CCOCC1)[C@@H](C)CN([C@@H](C)CO)S2(=O)=O | -8.26% (inactive) |
| COc1cccc(S(=O)(=O)N(C)C[C@@H]2Oc3ncc(-c4cccc(C(=O)N(C)C)c4)cc3C(=O)N([C@H](C)CO)C[C@H]2C)c1 | 3.38% (inactive) |
| C[C@H](CO)N1C[C@H](C)[C@@H](CN(C)S(=O)(=O)c2ccccc2)Oc2c(NC(=O)c3ccc(-c4nccs4)cc3)cccc2C1=O | -55.7% (inactive) |
| CC(=O)Nc1ccc(C(=O)/C=C/c2ccc[nH]2)cc1 | 3.48% [at 12.3 µM] (inactive) |

| SMILES | inhibition |
| --- | --- |
| O=C(C[C@@H]1C[C@H]2c3cc(NS(=O)(=O)c4ccc(F)cc4)ccc3O[C@H]2[C@@H](CO)O1)NCc1ccccc1F | 56.4% (active) |
| CCCCC[C@@H]1C=C(C(=O)OCC)[C@H](c2ccccc2)N1S(=O)(=O)c1ccc(C)cc1 | -5.02% [at 12.3 µM] (inactive) |
| C[C@H](CO)N1C[C@H](C)[C@H](CN(C)C)Oc2cc(C#CC3CC3)ccc2S1(=O)=O | -1.04% (inactive) |
| C[C@H]1CN([C@@H](C)CO)C(=O)c2cccc(NS(=O)(=O)c3ccc(Cl)cc3)c2O[C@H]1CN(C)S(=O)(=O)c1ccc(Cl)cc1 | -26.5% (inactive) |
| C[C@@H]1CN([C@H](C)CO)C(=O)c2cc(NS(=O)(=O)c3cn(C)cn3)ccc2O[C@@H](C)CCCCO[C@H]1CN(C)C | 1.08% (inactive) |
| CNC[C@H]1Oc2c(NC(=O)Nc3cccc4ccccc34)cccc2C(=O)N([C@H](C)CO)C[C@H]1C | 56.8% (active) |
| C[C@H](CO)N1C[C@H](C)[C@H](CN(C)Cc2cccnc2)Oc2ncc(C3=CCCC3)cc2C1=O | 0.845% (inactive) |
| C[C@H](CO)N1C[C@H](C)[C@H](CN(C)C(=O)NC2CCCCC2)Oc2ccc(NC(=O)c3ccncc3)cc2CC1=O | -6.85% (inactive) |
| COc1ccc(CN(C)C[C@H]2Oc3c(NC(=O)C4CCCCC4)cccc3C(=O)N([C@@H](C)CO)C[C@@H]2C)cc1 | 7.57% (inactive) |
| COc1ccc(Nc2nc(NCc3ccco3)nc(N/N=C/c3ccccc3Cl)n2)cc1 | -11.9% [at 12.3 µM] (inactive) |
| Cc1ccccc1-n1cc(CNC(=O)C2CCC(=O)N(C3CC3)C2)cn1 (stereo not given) | 5.76% [at 12.3 µM] (inactive) |
| CC(C)CC(COCc1ccc(Cl)cc1)N1CCN(C(=O)c2ccc(C(F)(F)F)cc2)CCC1=O (stereo not given) | 65.7% [at 12.3 µM] (active) |
| COc1ccccc1S(=O)(=O)Nc1ccc2c(c1)C(=O)N(C)C[C@H](OC)[C@H](C)CN[C@H](C)CO2 | -20.4% (inactive) |
| C[C@H](CO)N1C[C@H](C)[C@@H](CN(C)Cc2ccc3c(c2)OCO3)Oc2c(cccc2N(C)C)C1=O | -26.8% (inactive) |
| C[C@H]1CN([C@@H](C)CO)C(=O)Cc2cc(NC(=O)C3CC3)ccc2O[C@@H]1CN(C)C(=O)NC1CCCCC1 | 2.31% (inactive) |
| C[C@@H]1CN([C@@H](C)CO)C(=O)c2cccc(NC(=O)C3CCOCC3)c2O[C@H]1CN(C)C(=O)NC1CCCCC1 | 10.1% (inactive) |
| CCNC(=O)Nc1ccc2c(c1)C(=O)N(C)[C@H]1CC[C@@H](CC(=O)N[C@@H](C)c3ccccc3)O[C@H]1CO2 | 0.456% (inactive) |
| COC(=O)[C@]12C[C@H](CC(=O)NCc3ccc(C)o3)C(=O)N(CCC3=CCCCC3)C1=C[C@H](C(C)(C)C)O[C@@H]2C | 70.3% [at 12.3 µM] (active) |
| C[C@@H]1CN([C@@H](C)CO)C(=O)c2cc(C#CC3CCCCC3)cnc2O[C@H]1CN(C)C(=O)Cc1ccccn1 | -1.78% (inactive) |
| C[C@H]1CCCCO[C@@H](CN(C)Cc2ccc(C(F)(F)F)cc2)[C@@H](C)CN([C@@H](C)CO)C(=O)c2cc(NC(=O)Nc3ccccc3)ccc2O1 | 86.8% (active) |
| C[C@H](CO)N1C[C@H](C)[C@@H](CN(C)S(=O)(=O)c2cccs2)OCCCC[C@H](C)Oc2ccc(NS(=O)(=O)c3ccccc3)cc2C1=O | -0.163% (inactive) |
